# Measured values: the supplement of paper PMC10849652
# Targets with a hit are over-represented here; the source holds about 8,800 in all. About 0.5% of all pairs of compound and target were hits. A number with no mark means an inactive call.
# Assays:
# Assay in all cases: log2 fold change, soluble protein after heating vs DMSO (PISA); higher = thermal stabilisation; K562 lysate, 10 uM; active = over 0.2 and 3.5 SD of the protein, either way, in both replicates (recomputed)
# erlotinib = compound: C#Cc1cccc(Nc2ncnc3cc(OCCOC)c(OCCOC)cc23)c1 [erlotinib]
# Summary of the method: (§1)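 K562 pellets were dounce-homogenised in PBS pH 7.4 with 1 mM MgCl2, and the crude extract at 1 mg/mL protein was treated with 10 μM compound for 30 min. Aliquots were heated for 3 min across 48°C-58°C, pooled, and brought to 0.5% NP-40 at 4°C; soluble protein was the supernatant after 21,000xg for 90 min. Soluble protein was quantified by TMTpro 16plex LC-MS/MS with channel sums equalised, and reported as log2 fold change in thermal stability against DMSO controls, with values from duplicates.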
# [1] = compound: C/C(=N\NC(=O)C1=CC(=CC=C1)S(=O)(=O)N2CCOCC2)/C3=C(C=CC(=C3)Cl)O
# Summary of the method: as §1
# [2] = compound: C1=CC(=CC=C1C2=NC3=C(N2)C=C(C=C3)C(=O)N)OC4=CC=C(C=C4)Cl
# Summary of the method: as §1
# [3] = compound: C1=CC2=C(C=CC(=C2)/C=C\3/C(=O)NC(=NCC4=CC=CS4)S3)N=C1
# Summary of the method: as §1
# [4] = compound: C1=CC2=NC=CN=C2C=C1/C=C/3\C(=O)NC(=O)S3
# Summary of the method: as §1
# [5] = compound: C1=CC=C(C=C1)C2=NC(=C(N2)C3=CC=NC=C3)C4=CC(=C(C=C4)Cl)O
# Summary of the method: as §1
# [6] = compound: C1=CC=C2C(=C1)C3=NNC4=CC=CC(=C43)C2=O
# Summary of the method: as §1
# [7] = compound: C1CCN(C1)C(=O)NC2=CC=CC(=C2)NC3=NC=C(C(=N3)NCCC4=CN=CN4)Br
# Summary of the method: as §1
# [8] = compound: C1CN(CCC1(CC2=CC=C(C=C2)Cl)N)C3=NC=NC4=C3C=CN4
# Summary of the method: as §1
# IRAK-1-4 Inhibitor I = compound: C1COCCN1CCN2C3=CC=CC=C3N=C2NC(=O)C4=CC(=CC=C4)[N+](=O)[O-] [IRAK-1-4 Inhibitor I]
# Summary of the method: as §1
# ibrutinib = compound: C=CC(=O)N1CCC[C@@H](n2nc(-c3ccc(Oc4ccccc4)cc3)c3c(N)ncnc32)C1 [ibrutinib]
# Summary of the method: as §1
# [9] = compound: CC(=O)c1cnc2ccc(-c3cc(Cl)c(O)c(Cl)c3)nc2c1N[C@H]1CC[C@H](CN(C)C)CC1
# Summary of the method: as §1
# ralimetinib = compound: CC(C)(C)Cn1c(N)nc2ccc(-c3[nH]c(C(C)(C)C)nc3-c3ccc(F)cc3)nc21 [ralimetinib]
# Summary of the method: as §1
# [10] = compound: CC(C)(O)CC(=O)NCCn1ccc2ncnc(Nc3ccc(Oc4cccc(C(F)(F)F)c4)c(Cl)c3)c21
# Summary of the method: as §1
# [11] = compound: CC(C)C1=C2N=C(C=C(N2N=C1)NCC3=CC=CC=C3)NCCCCCCN
# Summary of the method: as §1
# [12] = compound: CC1=C(C(CC(=O)N1)C2=CC=C(C=C2)C(F)(F)F)C(=O)NC3=C(C=C4C(=C3)C=NN4)F
# Summary of the method: as §1
# [13] = compound: CC1=C(C2=C(C=C1)C(=O)C3=CC=CC=C3N2CCCN)C
# Summary of the method: as §1
# [14] = compound: CC1=C(C=C(C=C1)NC(=O)C2=CC(=CC=C2)C(C)(C)C#N)NC3=CC4=C(C=C3)N=CN(C4=O)C
# Summary of the method: as §1
# [15] = compound: CC1=C(C=C(C=C1)NC(=O)C2=CC(=CC=C2)N(C)C)NC(=O)C3=CC=C(C=C3)O
# Summary of the method: as §1
# [16] = compound: CC1=CC=C(C=C1)SC2=C3C=C(SC3=CN=C2)C(=O)N
# Summary of the method: as §1
# UniProt P68400, sequence (P68400 whole entry, looked up): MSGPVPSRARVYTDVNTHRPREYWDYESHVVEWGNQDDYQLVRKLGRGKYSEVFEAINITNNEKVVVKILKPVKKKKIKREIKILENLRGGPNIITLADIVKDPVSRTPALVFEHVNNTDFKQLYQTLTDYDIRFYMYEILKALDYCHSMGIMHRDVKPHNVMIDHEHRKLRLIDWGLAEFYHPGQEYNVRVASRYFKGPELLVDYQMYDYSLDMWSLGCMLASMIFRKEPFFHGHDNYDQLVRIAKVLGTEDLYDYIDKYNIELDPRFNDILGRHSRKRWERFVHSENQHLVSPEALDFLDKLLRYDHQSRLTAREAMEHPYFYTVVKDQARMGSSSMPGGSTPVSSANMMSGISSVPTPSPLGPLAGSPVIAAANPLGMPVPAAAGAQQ
# UniProt Q13057, sequence (Q13057 whole entry, looked up): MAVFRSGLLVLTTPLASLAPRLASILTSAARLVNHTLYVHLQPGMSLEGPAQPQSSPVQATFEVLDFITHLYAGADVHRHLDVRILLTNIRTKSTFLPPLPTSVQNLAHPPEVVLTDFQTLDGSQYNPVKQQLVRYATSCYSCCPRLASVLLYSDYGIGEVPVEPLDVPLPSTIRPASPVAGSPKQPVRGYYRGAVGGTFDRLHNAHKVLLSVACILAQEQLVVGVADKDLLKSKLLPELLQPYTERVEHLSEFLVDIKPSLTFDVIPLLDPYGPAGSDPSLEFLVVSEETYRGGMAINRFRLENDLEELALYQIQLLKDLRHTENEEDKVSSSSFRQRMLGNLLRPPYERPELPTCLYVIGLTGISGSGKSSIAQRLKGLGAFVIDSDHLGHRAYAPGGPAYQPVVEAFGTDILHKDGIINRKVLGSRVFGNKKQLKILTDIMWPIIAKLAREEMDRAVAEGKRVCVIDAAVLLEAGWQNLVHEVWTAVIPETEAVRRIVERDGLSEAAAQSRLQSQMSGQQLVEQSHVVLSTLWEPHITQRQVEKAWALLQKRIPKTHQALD
# UniProt P04080, sequence (P04080 whole entry, looked up): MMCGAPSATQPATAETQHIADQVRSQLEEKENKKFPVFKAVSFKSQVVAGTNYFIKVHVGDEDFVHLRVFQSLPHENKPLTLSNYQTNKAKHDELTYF
# UniProt O15111, sequence (O15111 whole entry, looked up): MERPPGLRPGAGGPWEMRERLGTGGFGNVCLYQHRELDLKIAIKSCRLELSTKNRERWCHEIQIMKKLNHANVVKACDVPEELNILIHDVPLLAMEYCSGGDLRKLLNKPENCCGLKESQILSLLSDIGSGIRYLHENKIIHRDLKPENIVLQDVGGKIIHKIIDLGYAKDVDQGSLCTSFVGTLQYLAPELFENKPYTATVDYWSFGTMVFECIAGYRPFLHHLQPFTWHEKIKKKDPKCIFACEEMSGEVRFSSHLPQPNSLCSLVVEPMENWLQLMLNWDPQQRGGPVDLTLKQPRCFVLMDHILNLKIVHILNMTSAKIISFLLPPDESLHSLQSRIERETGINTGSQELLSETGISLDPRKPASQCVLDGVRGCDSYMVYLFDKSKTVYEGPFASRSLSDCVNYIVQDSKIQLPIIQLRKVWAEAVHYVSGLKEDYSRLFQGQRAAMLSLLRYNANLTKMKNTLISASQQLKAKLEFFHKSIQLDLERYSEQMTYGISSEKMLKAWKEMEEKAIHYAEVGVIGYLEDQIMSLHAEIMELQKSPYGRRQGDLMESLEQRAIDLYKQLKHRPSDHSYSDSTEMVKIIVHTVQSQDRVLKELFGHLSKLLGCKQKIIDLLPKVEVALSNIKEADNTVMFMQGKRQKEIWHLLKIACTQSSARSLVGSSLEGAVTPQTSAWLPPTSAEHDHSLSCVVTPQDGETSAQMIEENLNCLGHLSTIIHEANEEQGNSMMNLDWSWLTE
# UniProt O14757, sequence (O14757 whole entry, looked up): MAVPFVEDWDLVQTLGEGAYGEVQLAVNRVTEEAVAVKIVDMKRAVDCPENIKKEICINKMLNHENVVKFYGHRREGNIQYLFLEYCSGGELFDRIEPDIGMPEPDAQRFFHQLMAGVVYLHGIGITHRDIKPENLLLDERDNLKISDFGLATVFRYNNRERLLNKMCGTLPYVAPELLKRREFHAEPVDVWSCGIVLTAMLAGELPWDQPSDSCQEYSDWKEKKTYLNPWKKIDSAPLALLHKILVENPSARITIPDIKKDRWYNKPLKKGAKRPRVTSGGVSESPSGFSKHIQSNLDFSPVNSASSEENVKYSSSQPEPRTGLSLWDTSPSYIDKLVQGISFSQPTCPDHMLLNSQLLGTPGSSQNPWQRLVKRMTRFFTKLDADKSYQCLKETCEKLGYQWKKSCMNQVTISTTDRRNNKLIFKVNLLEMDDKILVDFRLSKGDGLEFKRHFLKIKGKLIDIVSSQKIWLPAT
# UniProt Q9UHI6, sequence (Q9UHI6 whole entry, looked up): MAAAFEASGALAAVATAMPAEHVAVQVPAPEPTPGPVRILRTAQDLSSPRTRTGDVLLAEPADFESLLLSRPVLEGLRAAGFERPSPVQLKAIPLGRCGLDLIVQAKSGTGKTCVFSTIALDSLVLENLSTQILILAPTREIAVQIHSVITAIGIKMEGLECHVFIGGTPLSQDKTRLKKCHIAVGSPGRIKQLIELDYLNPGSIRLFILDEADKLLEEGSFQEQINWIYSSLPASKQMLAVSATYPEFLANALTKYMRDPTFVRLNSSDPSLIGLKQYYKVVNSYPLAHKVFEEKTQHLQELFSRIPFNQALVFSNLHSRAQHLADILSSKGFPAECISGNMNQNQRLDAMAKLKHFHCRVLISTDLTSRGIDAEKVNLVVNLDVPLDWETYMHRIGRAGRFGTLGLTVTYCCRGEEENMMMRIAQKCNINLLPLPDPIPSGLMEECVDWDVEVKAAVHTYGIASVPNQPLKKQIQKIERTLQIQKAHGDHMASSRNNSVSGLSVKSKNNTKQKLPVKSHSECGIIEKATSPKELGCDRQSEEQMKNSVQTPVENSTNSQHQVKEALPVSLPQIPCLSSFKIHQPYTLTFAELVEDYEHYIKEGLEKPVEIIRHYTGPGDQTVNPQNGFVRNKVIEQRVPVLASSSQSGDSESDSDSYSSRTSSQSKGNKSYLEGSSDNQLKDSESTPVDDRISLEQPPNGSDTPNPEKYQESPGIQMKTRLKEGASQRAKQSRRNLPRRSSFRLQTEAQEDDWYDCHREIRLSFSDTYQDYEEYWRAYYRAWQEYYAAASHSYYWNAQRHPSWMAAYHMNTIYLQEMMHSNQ
# UniProt Q8TDD1, sequence (Q8TDD1 whole entry, looked up): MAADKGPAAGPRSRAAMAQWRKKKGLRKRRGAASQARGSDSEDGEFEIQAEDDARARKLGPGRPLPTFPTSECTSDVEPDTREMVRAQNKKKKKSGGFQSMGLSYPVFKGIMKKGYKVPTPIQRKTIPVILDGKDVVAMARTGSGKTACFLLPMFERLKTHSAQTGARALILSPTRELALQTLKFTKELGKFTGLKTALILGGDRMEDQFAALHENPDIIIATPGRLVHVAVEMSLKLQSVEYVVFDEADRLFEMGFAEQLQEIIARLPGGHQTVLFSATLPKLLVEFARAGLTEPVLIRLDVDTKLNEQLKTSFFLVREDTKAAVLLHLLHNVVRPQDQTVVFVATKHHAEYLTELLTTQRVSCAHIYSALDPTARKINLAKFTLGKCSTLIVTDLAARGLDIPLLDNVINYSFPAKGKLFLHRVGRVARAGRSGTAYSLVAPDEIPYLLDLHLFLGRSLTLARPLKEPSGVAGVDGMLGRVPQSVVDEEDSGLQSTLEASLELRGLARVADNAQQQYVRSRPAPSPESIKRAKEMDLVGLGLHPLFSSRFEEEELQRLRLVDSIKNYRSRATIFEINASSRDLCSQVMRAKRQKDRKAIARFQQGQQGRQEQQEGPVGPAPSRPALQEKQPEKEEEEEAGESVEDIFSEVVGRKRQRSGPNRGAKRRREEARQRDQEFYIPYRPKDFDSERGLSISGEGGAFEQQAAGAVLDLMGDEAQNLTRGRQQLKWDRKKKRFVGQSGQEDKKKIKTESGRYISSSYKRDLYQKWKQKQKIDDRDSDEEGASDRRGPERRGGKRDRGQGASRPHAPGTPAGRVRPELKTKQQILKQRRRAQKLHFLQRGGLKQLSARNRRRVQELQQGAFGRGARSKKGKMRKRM
# UniProt P14868, sequence (P14868 whole entry, looked up): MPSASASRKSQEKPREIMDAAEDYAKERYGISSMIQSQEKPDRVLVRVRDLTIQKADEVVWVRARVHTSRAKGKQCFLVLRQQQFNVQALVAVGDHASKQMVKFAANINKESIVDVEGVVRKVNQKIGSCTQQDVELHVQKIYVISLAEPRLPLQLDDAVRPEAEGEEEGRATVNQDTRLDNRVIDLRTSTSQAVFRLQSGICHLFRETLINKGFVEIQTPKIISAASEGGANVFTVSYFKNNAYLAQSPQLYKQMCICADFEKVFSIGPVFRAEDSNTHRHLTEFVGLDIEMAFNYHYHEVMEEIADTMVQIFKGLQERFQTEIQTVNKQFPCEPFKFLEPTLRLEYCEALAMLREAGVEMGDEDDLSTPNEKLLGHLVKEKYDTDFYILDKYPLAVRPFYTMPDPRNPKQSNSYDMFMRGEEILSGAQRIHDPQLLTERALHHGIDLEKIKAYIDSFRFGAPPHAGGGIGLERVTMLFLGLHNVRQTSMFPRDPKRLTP
# UniProt P61923, sequence (P61923 whole entry, looked up): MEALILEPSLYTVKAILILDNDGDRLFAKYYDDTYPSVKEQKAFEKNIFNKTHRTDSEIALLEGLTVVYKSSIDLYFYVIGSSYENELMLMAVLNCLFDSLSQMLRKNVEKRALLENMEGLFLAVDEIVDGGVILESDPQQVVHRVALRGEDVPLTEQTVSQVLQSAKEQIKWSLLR
# UniProt P48729, sequence (P48729 whole entry, looked up): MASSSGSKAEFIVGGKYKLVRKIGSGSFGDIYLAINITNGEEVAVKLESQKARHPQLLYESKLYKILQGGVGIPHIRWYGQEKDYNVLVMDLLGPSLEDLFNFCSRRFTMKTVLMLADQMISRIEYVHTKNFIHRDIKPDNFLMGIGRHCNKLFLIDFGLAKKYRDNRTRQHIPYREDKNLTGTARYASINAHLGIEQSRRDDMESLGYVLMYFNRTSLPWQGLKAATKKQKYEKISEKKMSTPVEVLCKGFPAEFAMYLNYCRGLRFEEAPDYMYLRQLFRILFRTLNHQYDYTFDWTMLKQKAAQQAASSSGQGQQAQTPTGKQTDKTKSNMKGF
Target,log2 fold change (erlotinib),log2 fold change [1],log2 fold change [2],log2 fold change [3],log2 fold change [4],log2 fold change [5],log2 fold change [6],log2 fold change [7],log2 fold change [8],log2 fold change (IRAK-1-4 Inhibitor I),log2 fold change (ibrutinib),log2 fold change [9],log2 fold change (ralimetinib),log2 fold change [10],log2 fold change [11],log2 fold change [12],log2 fold change [13],log2 fold change [14],log2 fold change [15],log2 fold change [16]
DDX20 (UniProt Q9UHI6),0.021,0.048,-0.054,-0.029,-0.005,0.007,0.022,0.032,0.042,-0.015,-0.01,0.017,0.029,-0.029,-0.03,-0.011,0.004,-0.006,0.044,0.01
CHUK (UniProt O15111),-0.005,0.114,-0.076,0.01,-0.019,0.022,0.015,-0.002,-0.002,-0.044,0.034,0.04,0.063,0.071,0.014,-0.047,-0.014,-0.013,0.009,-0.016
DDX54 isoform 2 (UniProt Q8TDD1),-0.088,-0.36,-0.038,-0.035,-0.191,-0.001,-0.054,0.069,0.014,-0.058,-0.005,0.006,0.036,0.023,-0.001,0.02,-0.054,-0.054,-0.006,0.013
CSTF2 (UniProt P33240),-0.036,-0.002,0.048,-0.048,0.044,0.011,-0.04,0.002,0,0.053,0.244 (active),-0.001,0.025,-0.033,-0.022,-0.033,-0.02,-0.011,0.052,0.011
CIB1 (UniProt Q99828),-0.039,0.126,0.013,0.042,-0.227,0.023,0.02,0.045,0.073,0.026,0.096,-0.137,0.004,-0.056,-0.027,0.007,-0.041,0.042,-0.003,-0.066
COASY isoform 2 (UniProt Q13057),0.006,-0.049,-0.044,-0.007,0.022,-0.018,-0.05,-0.019,0.024,-0.019,0.024,-0.015,0.103,0.002,-0.003,0.013,-0.001,-0.013,0.037,0.014
DIAPH1 (UniProt O60610),-0.004,-0.006,0.002,0.007,-0.002,-0.001,-0.006,-0.01,-0.001,-0.007,-0.028,-0.004,-0.006,0.005,-0.01,-0.009,0.003,-0.004,0.001,0.004
COPZ1 isoform 4 (UniProt P61923),-0.029,0.065,-0.05,-0.036,-0.142,-0.006,0,-0.08,-0.028,-0.015,0.123,0.007,0,0.013,0.02,-0.054,0.037,0.03,-0.012,0.117
CHEK1 (UniProt O14757),-0.048,-0.057,0,0.27 (active),0.008,0.023,0.06,-0.108,0.02,-0.011,0.019,0.104,0.032,-0.004,-0.003,0.004,0.011,0.026,-0.005,-0.024
COTL1 (UniProt Q14019),-0.012,0.04,0.013,-0.006,-0.02,0,0.004,0.022,0.008,-0.03,0.038,0.001,-0.025,0.049,-0.007,-0.055,0.02,-0.019,-0.015,-0.004
CYP51A1 (UniProt Q16850),-0.029,0.045,0.193,0.058,-0.087,-0.041,0.118,-0.092,-0.023,0.043,0.601 (active),-0.025,-0.025,0.101,0.038,-0.017,-0.031,-0.093,0.014,-0.099
DPH5 isoform 5 (UniProt Q9H2P9),0.008,-0.028,-0.025,0.066,-0.017,0.074,0.046,-0.027,0.027,0.009,0.043,-0.027,-0.031,0,0.298,-0.034,-0.111,-0.007,-0.037,0.04
CSNK2A1 (UniProt P68400),0.005,-0.111,-0.02,0.225,0.356 (active),0.017,0.219,0.112,-0.02,0,-0.041,0.468 (active),0.002,-0.028,-0.054,-0.039,0.158,-0.078,-0.01,0.002
CSNK1A1 (UniProt P48729),-0.027,-0.106,0.093,0.028,0.013,0.217,0.406 (active),-0.082,-0.032,-0.038,-0.098,0.148,0.088,-0.002,-0.035,-0.019,-0.002,-0.029,0,0.003
DARS (UniProt P14868),0.006,0.037,-0.039,0.027,0.019,-0.004,-0.04,-0.012,-0.024,-0.041,0.009,0.021,0.049,0.04,0.001,-0.003,0.027,-0.019,0.026,0.053
CSTB (UniProt P04080),-0.024,0.054,-0.016,0.018,0.004,-0.028,0.031,-0.015,0.031,0.082,0.017,-0.047,0.03,-0.065,0.019,-0.059,0.037,0.121,0.009,0.021
